SNCA expr inh: Primary qHTS assay for inhibitors of alpha-synuclein gene (SNCA) expression; HEK-293 SNCA-luciferase knock-in, luminescence, 24 h; Potency, µM (highest dose often 57.2 µM), for inactives: at the highest dose activity change, negative = inhibition, hits mostly inhibitors; 140,000 tested, 0.17% active; AID 1671194, 2021;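 further: plate controls were DMSO cells for no effect and cell-free wells for full effect; nearly all actives have a fitted effect of over 45% in size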
FLuc inh: Firefly luciferase inhibition profiling of diverse chemical library using quantitative high-throughput screening | Luciferin 4-monooxygenase (Photinus pyralis), P08659 | purified P. pyralis luciferase, luminescence, biochemical | Potency, µM (titrated, usually from 115 µM), most hits filed as inhibitors | 76,000 tested, 2.5% active; further: nearly all actives have a fitted effect of over 65% in size
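Purified 10nM P. pyralis luciferase with 10uM D-luciferin and 10uM ATP in 50mM Tris acetate pH 7.5, 10mM Mg acetate, 0.01% Tween-20, 0.05% BSA. qHTS titration; luminescence read by CCD imager.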
NPR1 antag: Natriuretic polypeptide receptor (hNpr1) antagonism - Primary qHTS; Atrial natriuretic peptide receptor 1 (Homo sapiens), P16066; HEK293 hNpr1 GloSensor cGMP, ANP-stimulated luminescence; Potency, µM (highest dose often 46.3 µM), for the others: top-dose activity change, negative = inhibition, most hits filed as inhibitors; 76,000 tested, 1.6% active; calls by dose curve; further: nearly all actives have a fitted effect of over 60% in size
Target sequence (P16066 whole entry, looked up): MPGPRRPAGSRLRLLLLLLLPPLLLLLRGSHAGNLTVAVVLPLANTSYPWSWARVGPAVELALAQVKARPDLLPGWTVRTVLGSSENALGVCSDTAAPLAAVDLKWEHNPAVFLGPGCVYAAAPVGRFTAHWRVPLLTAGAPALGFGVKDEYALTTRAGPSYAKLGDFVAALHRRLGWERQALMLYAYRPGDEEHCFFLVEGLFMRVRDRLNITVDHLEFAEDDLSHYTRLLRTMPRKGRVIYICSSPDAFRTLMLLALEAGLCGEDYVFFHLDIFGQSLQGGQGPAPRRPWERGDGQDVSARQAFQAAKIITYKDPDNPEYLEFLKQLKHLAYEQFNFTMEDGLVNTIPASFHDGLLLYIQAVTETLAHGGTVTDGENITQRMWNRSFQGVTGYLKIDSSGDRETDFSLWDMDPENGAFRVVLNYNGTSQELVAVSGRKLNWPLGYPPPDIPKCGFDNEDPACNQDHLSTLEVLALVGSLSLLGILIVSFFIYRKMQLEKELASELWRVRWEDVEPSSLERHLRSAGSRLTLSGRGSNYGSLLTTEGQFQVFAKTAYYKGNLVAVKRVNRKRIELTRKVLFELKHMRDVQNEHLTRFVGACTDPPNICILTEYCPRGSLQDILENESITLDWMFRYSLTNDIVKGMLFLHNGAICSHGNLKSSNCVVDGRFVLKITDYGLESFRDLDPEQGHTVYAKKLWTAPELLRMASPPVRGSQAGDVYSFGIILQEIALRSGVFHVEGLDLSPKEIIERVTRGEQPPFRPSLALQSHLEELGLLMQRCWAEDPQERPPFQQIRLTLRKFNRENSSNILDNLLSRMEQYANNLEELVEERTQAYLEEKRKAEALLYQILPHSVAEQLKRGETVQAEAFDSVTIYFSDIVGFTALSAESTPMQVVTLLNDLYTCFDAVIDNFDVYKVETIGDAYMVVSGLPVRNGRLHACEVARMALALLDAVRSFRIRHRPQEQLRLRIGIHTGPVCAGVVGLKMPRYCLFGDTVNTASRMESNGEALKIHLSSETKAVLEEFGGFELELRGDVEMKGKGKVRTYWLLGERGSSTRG
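Compound pre-incubated 30 min at room temperature on GloSensor-loaded HEK293 cells stably carrying hNpr1 and the pGS-40F cGMP biosensor. Stimulation uses hNppA at 0.1 nM final; luminescence is taken at baseline and 20 min post-agonist.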
HEK293 viab: GF-AFC viability counterscreen for inhibitors of alpha-synuclein gene (SNCA) expression; HEK-293-SNCA-luc viability, GF-AFC fluorescence, 24 h; Potency, µM (doses to about 57.1 µM), without a hit: top-dose activity change, negative = cytotoxicity, usual class: cytotoxic; 150,000 tested, 0.12% active; AID 1671193, 2021;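 further: 0% = DMSO-treated cells and -100% = medium-only wells without cells; nearly all actives have a fitted effect of over 30% in size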
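HEK-293-SNCA-luc cells (1500/well) plated 24 h, then exposed 24 h to a dilution series; GF-AFC added 30 min at 37C, fluorescence 405/540 nm; normalised to medium-only and DMSO wells, Hill fit.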
NIH3T3 tox: Cytotoxic Profiling in NIH 3T3 Cell Line of Diverse Libraries Using Quantitative High-Throughput Screening; NIH 3T3 viability, CellTiter-Glo ATP luminescence, 48-72 h; Potency, µM (series often up to 96.7 µM), without a hit: top-dose activity change, negative = cytotoxicity, actives largely listed as inhibitors; 94,000 tested, 4.3% active; further: nearly all actives have a fitted effect of over 55% in size
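Cytotoxicity is measured as loss of cellular ATP: NIH 3T3 cells (400/well) are exposed to compound for 48 or 72 hr at 37 °C, then CellTiter-Glo luminescence is imaged after 10 min at room temperature.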
HEK293 tox: Cytotoxic Profiling in HEK 293 Cell Line of Diverse Libraries Using Quantitative High-Throughput Screening; HEK 293 viability, ATP luminescence (CellTiter-Glo), 48-72 h; Potency, µM (highest dose often 115 µM), for inactives: at the top dose activity change, negative = cytotoxicity, usual class: inhibitors; 94,000 tested, 6.6% active; AID 1345083, 2018; further: nearly all actives have a fitted effect of over 60% in size
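ATP-coupled CellTiter-Glo luminescence served as viability read-out, recorded 10 min after reagent addition at room temperature. HEK 293 cells, 250 cells/well, had been incubated with pintool-transferred compound for 48 or 72 hr at 37 degree Celsius.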
* marks the source's active call; other numbers are inactive results; ! = a repeat was not active; [ ] = remark or other dose. An excerpt weighted towards active compounds, which were near 7.2% of everything screened. Unless noted, the call rests on the fitted dose curve; in most records, active means well fitted curve in the direction sought with a large enough effect; inconclusive means small, poorly fitted or top-dose-only effect, or another doubt; inactive means no such curve, though single readings can be large; an effect the other way counts as inactive or inconclusive. Unless noted, on the % scale 0 is the no-effect control and ±100 the full control effect; potency means the concentration at half of the fitted maximal effect.

CC(C)c1cc(C(=O)N2CC[C@H](CO)[C@H](O)C2)cs1 was read as SNCA expr inh 16%, FLuc inh inactive, NPR1 antag 0%, HEK293 viab -2%, NIH3T3 tox 4% and HEK293 tox inactive.
Cc1nn(-c2ccccc2)c2c1C(C)N(C1CN(C(=O)c3ccc(C(F)(F)F)cc3)C1)C2=O (stereo unspecified) was read as NIH3T3 tox inconclusive and HEK293 tox 40µM*.
CCS(=O)(=O)N1C[C@@H](COc2ccncc2)[C@H](c2ccccn2)C1 was read as SNCA expr inh -11%, FLuc inh inactive, NPR1 antag 1%, HEK293 viab -6%, NIH3T3 tox -4% and HEK293 tox inactive.
For COc1ccc(C(=O)N2CCCC(C(=O)N3CCCC3c3nc4ccncc4[nH]3)C2)cc1 (stereo unspecified) the results were SNCA expr inh 18%, HEK293 viab 1%, NIH3T3 tox -7% and HEK293 tox inactive.
`NC(=O)c1ccc(CC2CCN(C(=O)C3CCOCC3)CC2)cc1` gave SNCA expr inh inconclusive, FLuc inh inactive, NPR1 antag 0%, HEK293 viab 6%, NIH3T3 tox -3% and HEK293 tox inactive.
`COc1cccc(-c2cccc(CN3CCCC(C)(NC(C)=O)C3)c2)c1` (stereo unspecified) gave SNCA expr inh 26%[87.6 µM], FLuc inh inconclusive, NPR1 antag 0%[70.6 µM], HEK293 viab 6%[87.6 µM], NIH3T3 tox inconclusive and HEK293 tox inconclusive.
CC1=NS(=O)(=O)N(C)C=C1C(=O)OCc1nc(-c2ccccc2)no1 was read as SNCA expr inh -18%, FLuc inh inactive, NPR1 antag -9%, HEK293 viab 2%, NIH3T3 tox -24% and HEK293 tox inconclusive.
For CN(Cc1cccc(C(F)(F)F)c1)S(=O)(=O)c1cccs1 the results were SNCA expr inh -15%[87.6 µM], FLuc inh inactive, NPR1 antag -20%[70.6 µM], HEK293 viab inconclusive, NIH3T3 tox inconclusive and HEK293 tox 89µM*.
Cc1noc(C)c1-c1cc2c(cc(C)n2C)c(-c2ccnn2C)n1 was read as SNCA expr inh 11%[87.6 µM], FLuc inh inactive, NPR1 antag -5%[70.6 µM], HEK293 viab 5%[87.6 µM], NIH3T3 tox inconclusive and HEK293 tox inconclusive.
`COc1ccc(C(=O)N[C@H]2C[C@@H](c3nc(-c4ccc(Cl)cc4)no3)N(C)C2)cc1` gave SNCA expr inh 41%[87.6 µM], FLuc inh inconclusive, NPR1 antag inconclusive, HEK293 viab inconclusive, NIH3T3 tox inconclusive and HEK293 tox 56µM*.
CCOc1ccc(NC(=O)Cn2c(C)ccc(NC(=O)Nc3cccc(C)c3)c2=O)cc1 was read as SNCA expr inh 53%, FLuc inh inconclusive, NPR1 antag 0%, HEK293 viab -26%, NIH3T3 tox 28µM* and HEK293 tox 40µM*.
For CC1=C[C@@H](CNCc2cccnc2)[C@H](C(C)C)C[C@H]1Cc1nnc(-c2ccccc2)o1 the results were SNCA expr inh inconclusive, FLuc inh inactive, NPR1 antag -14%[70.6 µM], HEK293 viab inconclusive, NIH3T3 tox inconclusive and HEK293 tox 79µM*.
Cc1cc(CN(C)C(=O)C2CCCN(C3CCN(Cc4ccncc4)CC3)C2)n[nH]1 (stereo unspecified) was read as SNCA expr inh 2%, FLuc inh inactive, NPR1 antag 1%, HEK293 viab 5%, NIH3T3 tox inactive and HEK293 tox inactive.
For CN1CC2(CCCN(CC3CC3)C2)c2cc(C(=O)NCCc3ccccc3)ccc21 (stereo unspecified) the results were SNCA expr inh 9%[87.6 µM], FLuc inh inactive, NPR1 antag -14%[70.6 µM], HEK293 viab -12%[87.6 µM], NIH3T3 tox 79µM* and HEK293 tox inconclusive.
COc1cccc2nc(-c3cccs3)nc(NN3C(=O)C=C(C)C3=O)c12 was read as SNCA expr inh inconclusive and HEK293 viab 30µM*!.
CC(C)CCN1C[C@@H]2[C@H](C1)N(CCOc1ccccc1)C(=O)C(C)(C)[S+]2(=O)[O-] was read as SNCA expr inh -9%[87.6 µM], FLuc inh inactive, NPR1 antag 5%[70.6 µM], HEK293 viab -3%[87.6 µM], NIH3T3 tox inconclusive and HEK293 tox 112µM*.
COCC1CN(C(C)=O)CC12CCN(S(=O)(=O)c1ccc(F)c(C)c1)CC2 (stereo unspecified) was read as SNCA expr inh -19%, FLuc inh inactive, NPR1 antag -11%, HEK293 viab 4%, NIH3T3 tox -10% and HEK293 tox -23%.
Cc1ccccc1CN1CCC2(Cc3ccccc3CNC2=O)C1 (stereo unspecified) was read as SNCA expr inh 25%, HEK293 viab -10%, NIH3T3 tox -12% and HEK293 tox inconclusive.
O=C(C[C@@H]1CCNC[C@@H]1Cc1cc(COc2ccccc2)on1)NCc1ccccc1 was read as SNCA expr inh 17%[87.6 µM], FLuc inh inactive, NPR1 antag -26%[70.6 µM], HEK293 viab -2%[87.6 µM], NIH3T3 tox inconclusive and HEK293 tox 79µM*.
c1ccc(-c2ccccc2CN[C@@H]2C[C@@H]3CO[C@H](c4ccccc4)C[C@@H]3C2)cc1 was read as NIH3T3 tox 18µM* and HEK293 tox inconclusive.
`O=C(Nc1cccc(C(F)(F)F)c1)N[C@H]1CO[C@H]2[C@@H]1OC[C@@H]2n1nnnc1Oc1ccccc1` gave SNCA expr inh 9%, FLuc inh inactive, NPR1 antag 0%, HEK293 viab -4%, NIH3T3 tox -1% and HEK293 tox inactive.
